Measurements as given in PubChem BioAssay AID602140 (NMMLSC, 2011).
“And” between values parts separate entries of the source, which are not always exact repeats. Identical values can stand only once. The list shows a part of the results. The source made the active and inactive calls. How the calls were made is not given here.

Tested on: Botulinum neurotoxin type F light chain protease (Clostridium botulinum)
Assay: inhibition of botulinum toxin F LC protease – biochemical, flow cytometry, cherry pick 1, confirmation (AID 602140)
Conditions: multiplex microsphere protease cleavage assay, at 10 µM, active compounds read high

SMILES	inhibition
COc1ccccc1C1CCN(C(=S)Nc2ccc(Br)cc2)CC1	4.3% (inactive)
Nc1ccccc1Sc1cc(Cl)nnc1Cl	-1.4% (inactive)
CC1CCc2c(sc3nc4n(c(=O)c23)CCS4)C1 (configuration not stated)	-5.8% (inactive)
COc1ccc(C(=O)Nc2nc(-c3ccc(OC)cc3)c(-c3ccc([N+](=O)[O-])cc3)s2)cc1	4% (inactive)
Cc1ccc(C(=O)COc2cccc(NC(=O)c3ccco3)c2)cc1	-7.2% (inactive)
Cc1ccccc1NC(=O)c1cc(S(=O)(=O)Nc2cccc(C(=O)O)c2)ccc1Cl	-1.9% (inactive)
Cc1ccc(-c2nc(-c3cccnc3)sc2CC(=O)Nc2ccc(C)c(Cl)c2)cc1	-18.6% (inactive)
COc1cc2cc(CN(CCN3CCCC3)C(=O)Nc3ccccc3Cl)c(=O)[nH]c2cc1OC	0.8% (inactive)
Cc1onc(-c2ccccc2Cl)c1C(=O)NCCn1ccc2ccccc21	-5.2% (inactive)
CCOCCn1c(-c2ccccc2)nc2ccccc21	-2.2% (inactive)
Cc1ccc2[nH]cc(CCNC(=O)C3CCCCC3)c2c1	0.6% (inactive)
COC(=O)CN(c1nc(C)c(Cl)c(OC)n1)S(=O)(=O)c1ccc(C)cc1	-0.3% (inactive)
COc1ccc(Br)cc1CNCCc1cccc(Cl)c1	-10% (inactive)
OC(c1ccc(Cl)cc1)C(CN1CCOCC1)c1ccccc1 (configuration not stated)	3.4% (inactive)
COc1ccccc1CNC(=O)C1Cc2ccccc2C(=O)O1 (configuration not stated)	-1.3% (inactive)
CC(=O)c1cccc(NC(=O)N2CCCC2C(=O)NCCc2ccccc2)c1 (configuration not stated)	0% (inactive)
COCc1cc(=O)[nH]c(SC)n1	-4.2% (inactive)
COc1ccc(C2CC(c3cccs3)=NN2c2nc(C)c(C(C)=O)s2)cc1OC (configuration not stated)	-1.7% (inactive) and 7.1% (inactive)
Cc1cc(S(=O)(=O)NC2CCCC2)ccc1-n1cnnn1	3.7% (inactive)
CCCSc1nc2sc3c(c2c(=O)n1-c1ccc(OC)cc1)CCN(C)C3	5.3% (inactive)
O=C(O)c1cc(S(=O)(=O)NC2CCCc3ccccc32)ccc1O (configuration not stated)	-1.4% (inactive)
COCCn1nnnc1C(c1cc2ccc(OC)cc2[nH]c1=O)N1CCc2ccccc2C1 (configuration not stated)	-9.6% (inactive)
